Structures can show the parent of a compound that is named as a salt. A number with no mark means an inactive call.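 Rule for the calls: for the amine columns active = adjusted P below 0.05 in both replicates with a change the same way and a mean fold change under 0.8 or over 1.25; inactive = the rest.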
What follows are molecules tested on Klebsiella aerogenes DSM 30053 (assay: fold change of Putrescine concentration vs plate DMSO controls (fold change (ratio)); higher = more amine produced, active = hit call of the paper (significant change in both replicates, either direction)). Conditions: incubation time: 27 h, anaerobic, 37 °C.
Method in brief: (§1)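 In 80 µL wells, cultures of four gut bacterial strains in mGAM started at OD 0.1 before a 1:1 dilution and grew anaerobically at 37 °C for 27 h. Compounds were added to 20 µM final, except sweeteners at 50 µM final. After extraction of whole cultures with cold acetonitrile/methanol plus 0.1% formic acid and centrifugation, amines were measured by LC–triple-quadrupole MS in dynamic MRM mode against external calibration curves, with within-batch drift correction. Values give fold change over DMSO controls on the same plate, averaged across 2 biological replicates.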
`CCCc1nc2c(C)cc(-c3nc4ccccc4n3C)cc2n1Cc1ccc(-c2ccccc2C(=O)O)cc1` [Telmisartan] (20 µM) was tested, and the “fold change of Putrescine concentration” value was 1.01. With `CNC(C)CCC=C(C)C` (centres undefined) [Isometheptene mucate] (20 µM) the “fold change of Putrescine concentration” value was 1.04. For `O=C1CCC(N2C(=O)c3ccccc3C2=O)C(=O)N1` (centres undefined) [Thalidomide] (20 µM), the “fold change of Putrescine concentration” value was 1.02. With `CCN(CC)C(=O)N1CCN(C)CC1` [Diethylcarbamazine citrate] (20 µM) the “fold change of Putrescine concentration” value was 0.985. `CCCCCCCN(CC)CCCC(O)c1ccc(NS(C)(=O)=O)cc1` (centres undefined) [Ibutilide fumarate] (20 µM) was tested, and the “fold change of Putrescine concentration” value was 0.989. With `CCN(CCCCOC(=O)c1ccc(OC)c(OC)c1)C(C)Cc1ccc(OC)cc1` (centres undefined) [Mebeverine hydrochloride] (20 µM) the “fold change of Putrescine concentration” value was 1.05. In the case of `N=C(N=C(N)N)N1CCOCC1` [Moroxidine hydrochloride] (20 µM), the “fold change of Putrescine concentration” value is reported as 1.06. With `O=c1[nH]c(=O)n([C@H]2C[C@H](O)[C@@H](CO)O2)cc1I` [Idoxuridine] (20 µM) the “fold change of Putrescine concentration” value was 1.02. In the case of `Cc1cc(C2CCCCC2)n(O)c(=O)c1` [Ciclopirox ethanolamine] (20 µM), the “fold change of Putrescine concentration” value is reported as 0.994. For `CC[N+](C)(C)Cc1ccccc1Br` [Bretylium tosylate] (20 µM), the “fold change of Putrescine concentration” value was 0.998.

The molecules below were run on Escherichia coli IAI1 (assay: fold change of Cadaverine concentration vs plate DMSO controls (fold change (ratio)); higher = more amine produced, active = hit call of the paper (significant change in both replicates, either direction)). Conditions: incubation time: 27 h, anaerobic, 37 °C.
Method in brief: as §1
In the case of `CC1CC(OC(=O)C(O)c2ccccc2)CC(C)(C)C1` (centres undefined) [Cyclandelate] (20 µM), the “fold change of Cadaverine concentration” value is reported as 1.02. With `COc1ccc(C(=O)CC(=O)c2ccc(C(C)(C)C)cc2)cc1` [Avobenzone] (20 µM) the “fold change of Cadaverine concentration” value was 1.05. In the case of `Cc1nc2ccccc2n1Cc1ccc(Cl)cc1` [Chlormidazole] (20 µM), the “fold change of Cadaverine concentration” value is reported as 0.982. With `Cn1nnnc1SCC1=C(C(=O)O)N2C(=O)[C@@H](NC(=O)[C@H](O)c3ccccc3)[C@H]2SC1` [Cefamandole sodium salt] (20 µM) the “fold change of Cadaverine concentration” value was 2.1 (active). With `CCN1CCC[C@H]1CNC(=O)c1c(O)c(Cl)cc(Cl)c1OC` [Raclopride] (20 µM) the “fold change of Cadaverine concentration” value was 0.944. `O=c1oc2ccccc2c(O)c1Cc1c(O)c2ccccc2oc1=O` [Dicumarol] (20 µM) was tested, and the “fold change of Cadaverine concentration” value was 1.01. In the case of `S=C([S-])NCCNC(=S)[S-].S=C([S-])NCCNC(=S)[S-].[Mn+2].[Zn+2]` (20 µM), the “fold change of Cadaverine concentration” value is reported as 0.85. In the case of `CC(NCCC(c1ccccc1)c1ccccc1)c1ccccc1` (centres undefined) [Fendiline hydrochloride] (20 µM), the “fold change of Cadaverine concentration” value is reported as 0.196 (active). For `Nc1ccc(S(=O)(=O)Nc2nccs2)cc1` [Sulfathiazole] (20 µM), the “fold change of Cadaverine concentration” value was 1.03. For `CC(=O)/N=c1/sc(S(N)(=O)=O)nn1C` [Methazolamide] (20 µM), the “fold change of Cadaverine concentration” value was 0.958. `Oc1ccccc1O` [Catechol] (20 µM) was tested, and the “fold change of Cadaverine concentration” value was 1.16. With `COc1cc(C(=O)NS(=O)(=O)c2ccccc2C)ccc1Cc1cn(C)c2ccc(NC(=O)OC3CCCC3)cc12` [Zafirlukast] (20 µM) the “fold change of Cadaverine concentration” value was 1.02. In the case of `COc1nc(N)nc2c1ncn2[C@@H]1O[C@H](CO)[C@@H](O)[C@@H]1O` [Nelarabine] (20 µM), the “fold change of Cadaverine concentration” value is reported as 0.989. `O=C(NCc1ncc(C(F)(F)F)cc1Cl)c1c(Cl)cccc1Cl` (20 µM) was tested, and the “fold change of Cadaverine concentration” value was 1.01. In the case of `CCc1oc2ccccc2c1C(=O)c1cc(Br)c(O)c(Br)c1` [Benzbromarone] (20 µM), the “fold change of Cadaverine concentration” value is reported as 1.04. `Nc1nc(=O)[nH]cc1F` [Flucytosine] (20 µM) was tested, and the “fold change of Cadaverine concentration” value was 0.968. For `CC[N+](CC)(CC)CCOc1cccc(OCC[N+](CC)(CC)CC)c1OCC[N+](CC)(CC)CC` [Gallamine triethiodide] (20 µM), the “fold change of Cadaverine concentration” value was 0.947. In the case of `COc1cc(C)nc(-n2nc(C)cc2OC)n1` [Epirizole] (20 µM), the “fold change of Cadaverine concentration” value is reported as 1.01. `COc1ccccc1O` [Guaiacol] (20 µM) was tested, and the “fold change of Cadaverine concentration” value was 1.02. For `COc1cccc2c1C(=O)c1c(O)c3c(c(O)c1C2=O)C[C@@](O)(C(=O)CO)C[C@@H]3O[C@H]1C[C@H](N)[C@@H](O)[C@H](C)O1` [Epirubicin hydrochloride] (20 µM), the “fold change of Cadaverine concentration” value was 1.04. For `Cc1onc(-c2ccccc2)c1C(=O)N[C@@H]1C(=O)N2[C@@H]1SC(C)(C)[C@@H]2C(=O)O` [Oxacillin sodium] (20 µM), the “fold change of Cadaverine concentration” value was 1.01. In the case of `CCCOc1cc(N)ccc1C(=O)OCCN(CC)CC` [Propoxycaine hydrochloride] (20 µM), the “fold change of Cadaverine concentration” value is reported as 0.967. `OC[C@H]1O[C@H](O[C@H]2O[C@H](CO)[C@@H](O)[C@H](O)[C@H]2O)[C@H](O)[C@@H](O)[C@@H]1O` [Trehalose] (50 µM) was tested, and the “fold change of Cadaverine concentration” value was 0.831. With `CN1[C@@H]2CC[C@H]1C[C@@H](OC(c1ccccc1)c1ccccc1)C2` [Benztropine mesylate] (20 µM) the “fold change of Cadaverine concentration” value was 1.05. `C[C@H](CCC(=O)O)[C@H]1CC[C@H]2[C@@H]3CC[C@@H]4C[C@H](O)CC[C@]4(C)[C@H]3CC[C@]12C` [Lithocholic acid] (20 µM) was tested, and the “fold change of Cadaverine concentration” value was 0.975. For `CN(C)CCC=C1c2ccccc2COc2ccccc21` [Doxepin hydrochloride] (20 µM), the “fold change of Cadaverine concentration” value was 0.919. In the case of `NC[C@H]1O[C@H](O[C@H]2[C@H](O)[C@@H](O[C@H]3O[C@H](CO)[C@@H](O)[C@H](N)[C@H]3O)[C@H](N)C[C@@H]2N)[C@H](N)C[C@@H]1O` [Tobramycin] (20 µM), the “fold change of Cadaverine concentration” value is reported as 0.889. With `CC(=O)Oc1cccc2c1C(=O)c1c(OC(C)=O)cc(C(=O)O)cc1C2=O` [Diacerein] (20 µM) the “fold change of Cadaverine concentration” value was 1.02. In the case of `CCCCc1ncc(/C=C(\Cc2cccs2)C(=O)O)n1Cc1ccc(C(=O)O)cc1` [Eprosartan mesylate] (20 µM), the “fold change of Cadaverine concentration” value is reported as 0.963. With `CCCc1nc2c(C)cc(-c3nc4ccccc4n3C)cc2n1Cc1ccc(-c2ccccc2C(=O)O)cc1` [Telmisartan] (20 µM) the “fold change of Cadaverine concentration” value was 1.05. `CNC(C)CCC=C(C)C` (centres undefined) [Isometheptene mucate] (20 µM) was tested, and the “fold change of Cadaverine concentration” value was 1.01. With `O=C1CCC(N2C(=O)c3ccccc3C2=O)C(=O)N1` (centres undefined) [Thalidomide] (20 µM) the “fold change of Cadaverine concentration” value was 1.02. `CCN(CC)C(=O)N1CCN(C)CC1` [Diethylcarbamazine citrate] (20 µM) was tested, and the “fold change of Cadaverine concentration” value was 1.02. `CCCCCCCN(CC)CCCC(O)c1ccc(NS(C)(=O)=O)cc1` (centres undefined) [Ibutilide fumarate] (20 µM) was tested, and the “fold change of Cadaverine concentration” value was 1.02. In the case of `CCN(CCCCOC(=O)c1ccc(OC)c(OC)c1)C(C)Cc1ccc(OC)cc1` (centres undefined) [Mebeverine hydrochloride] (20 µM), the “fold change of Cadaverine concentration” value is reported as 1.04. `N=C(N=C(N)N)N1CCOCC1` [Moroxidine hydrochloride] (20 µM) was tested, and the “fold change of Cadaverine concentration” value was 0.916. For `O=c1[nH]c(=O)n([C@H]2C[C@H](O)[C@@H](CO)O2)cc1I` [Idoxuridine] (20 µM), the “fold change of Cadaverine concentration” value was 0.982. In the case of `Cc1cc(C2CCCCC2)n(O)c(=O)c1` [Ciclopirox ethanolamine] (20 µM), the “fold change of Cadaverine concentration” value is reported as 1. For `CC[N+](C)(C)Cc1ccccc1Br` [Bretylium tosylate] (20 µM), the “fold change of Cadaverine concentration” value was 0.937.
